# Data from ChEMBL document CHEMBL1961873, “Compounds: GSK PKIS; Assays: Nanosyn kinase panel” (2012).
# Assays:
# [1] = system: Epidermal growth factor receptor (Homo sapiens), P00533 [L858R,T790M]; conditions: at 0.1 µM
# [2] = system: Epidermal growth factor receptor (Homo sapiens), P00533 [L858R,T790M]; conditions: at 1 µM
# [3] = biological target: Ephrin type-A receptor 2 (Homo sapiens) (UniProt P29317); conditions: at 0.1 µM
# [4] = biological target: Ephrin type-A receptor 2 (Homo sapiens) (UniProt P29317); conditions: at 1 µM
# [5] = biological target: Ephrin type-A receptor 3 (Homo sapiens) (UniProt P29320); conditions: at 0.1 µM
# [6] = biological target: Ephrin type-A receptor 3 (Homo sapiens) (UniProt P29320); conditions: at 1 µM
# [7] = biological target: Ephrin type-A receptor 4 (Homo sapiens) (UniProt P54764); conditions: at 0.1 µM
# [8] = biological target: Ephrin type-A receptor 4 (Homo sapiens) (UniProt P54764); conditions: at 1 µM
# [9] = biological target: Ephrin type-B receptor 2 (Homo sapiens) (UniProt P29323); conditions: at 0.1 µM
# [10] = biological target: Ephrin type-B receptor 2 (Homo sapiens) (UniProt P29323); conditions: at 1 µM
# [11] = biological target: Ephrin type-B receptor 3 (Homo sapiens) (UniProt P54753); conditions: at 0.1 µM
# [12] = biological target: Ephrin type-B receptor 3 (Homo sapiens) (UniProt P54753); conditions: at 1 µM
# [13] = biological target: Ephrin type-B receptor 4 (Homo sapiens) (UniProt P54760); conditions: at 0.1 µM
# [14] = biological target: Ephrin type-B receptor 4 (Homo sapiens) (UniProt P54760); conditions: at 1 µM
# [15] = biological target: Receptor tyrosine-protein kinase erbB-2 (Homo sapiens) (UniProt P04626); conditions: at 0.1 µM
# [16] = biological target: Receptor tyrosine-protein kinase erbB-2 (Homo sapiens) (UniProt P04626); conditions: at 1 µM
# [17] = biological target: Receptor tyrosine-protein kinase erbB-4 (Homo sapiens) (UniProt Q15303); conditions: at 0.1 µM
# [18] = biological target: Receptor tyrosine-protein kinase erbB-4 (Homo sapiens) (UniProt Q15303); conditions: at 1 µM
# [19] = biological target: Tyrosine-protein kinase Fer (Homo sapiens) (UniProt P16591); conditions: at 0.1 µM
# [20] = biological target: Tyrosine-protein kinase Fer (Homo sapiens) (UniProt P16591); conditions: at 1 µM
# [21] = biological target: Tyrosine-protein kinase Fes/Fps (Homo sapiens) (UniProt P07332); conditions: at 0.1 µM
# [22] = biological target: Tyrosine-protein kinase Fes/Fps (Homo sapiens) (UniProt P07332); conditions: at 1 µM
# [23] = biological target: Fibroblast growth factor receptor 1 (Homo sapiens) (UniProt P11362); conditions: at 0.1 µM
# Fibroblast growth factor receptor 1 (Homo sapiens), sequence (P11362 22-822 limits assumed): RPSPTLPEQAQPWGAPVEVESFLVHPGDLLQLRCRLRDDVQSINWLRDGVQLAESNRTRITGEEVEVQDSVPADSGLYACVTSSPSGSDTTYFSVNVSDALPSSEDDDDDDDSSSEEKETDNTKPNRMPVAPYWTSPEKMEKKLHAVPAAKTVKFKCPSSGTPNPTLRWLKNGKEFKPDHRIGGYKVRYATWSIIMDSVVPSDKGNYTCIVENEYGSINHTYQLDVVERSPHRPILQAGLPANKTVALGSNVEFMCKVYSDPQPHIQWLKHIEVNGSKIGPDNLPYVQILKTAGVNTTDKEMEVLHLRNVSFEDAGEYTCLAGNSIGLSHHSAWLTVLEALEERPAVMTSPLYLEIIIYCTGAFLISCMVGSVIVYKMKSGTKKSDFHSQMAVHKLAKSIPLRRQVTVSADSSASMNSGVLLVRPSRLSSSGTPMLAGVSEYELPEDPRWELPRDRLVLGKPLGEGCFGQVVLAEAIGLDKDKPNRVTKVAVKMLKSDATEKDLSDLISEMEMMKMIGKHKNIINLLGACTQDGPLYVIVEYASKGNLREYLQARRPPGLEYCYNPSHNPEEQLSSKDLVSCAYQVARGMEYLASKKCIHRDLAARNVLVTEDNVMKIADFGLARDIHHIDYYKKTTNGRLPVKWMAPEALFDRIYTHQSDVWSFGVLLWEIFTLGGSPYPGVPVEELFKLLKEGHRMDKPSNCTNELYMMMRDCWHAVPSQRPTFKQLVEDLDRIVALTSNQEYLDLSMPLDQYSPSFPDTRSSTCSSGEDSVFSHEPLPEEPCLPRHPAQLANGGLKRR
# [24] = biological target: Fibroblast growth factor receptor 1 (Homo sapiens) (UniProt P11362); conditions: at 1 µM
# [25] = biological target: Fibroblast growth factor receptor 2 (Homo sapiens) (UniProt P21802); conditions: at 0.1 µM
# [26] = biological target: Fibroblast growth factor receptor 2 (Homo sapiens) (UniProt P21802); conditions: at 1 µM
# [27] = biological target: Fibroblast growth factor receptor 3 (Homo sapiens) (UniProt P22607); conditions: at 0.1 µM
# [28] = biological target: Fibroblast growth factor receptor 3 (Homo sapiens) (UniProt P22607); conditions: at 1 µM
# [29] = biological target: Fibroblast growth factor receptor 4 (Homo sapiens) (UniProt P22455); conditions: at 0.1 µM
# [30] = biological target: Fibroblast growth factor receptor 4 (Homo sapiens) (UniProt P22455); conditions: at 1 µM
# [31] = biological target: Tyrosine-protein kinase Fgr (Homo sapiens) (UniProt P09769); conditions: at 0.1 µM
# [32] = biological target: Tyrosine-protein kinase Fgr (Homo sapiens) (UniProt P09769); conditions: at 1 µM
# [33] = biological target: Vascular endothelial growth factor receptor 1 (Homo sapiens) (UniProt P17948); conditions: at 0.1 µM
# [34] = biological target: Vascular endothelial growth factor receptor 1 (Homo sapiens) (UniProt P17948); conditions: at 1 µM
# [35] = biological target: Receptor-type tyrosine-protein kinase FLT3 (Homo sapiens) (UniProt P36888); conditions: at 0.1 µM
# [36] = biological target: Receptor-type tyrosine-protein kinase FLT3 (Homo sapiens) (UniProt P36888); conditions: at 1 µM
# [37] = system: Receptor-type tyrosine-protein kinase FLT3 (Homo sapiens), P36888 [D835Y]; conditions: at 0.1 µM
# [38] = biological target: Non-receptor tyrosine-protein kinase TYK2 (Homo sapiens) (UniProt P29597); conditions: at 1 µM;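 note: values are mean percent inhibition of TYK2 kinase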
# [39] = biological target: Tyrosine-protein kinase receptor TYRO3 (Homo sapiens) (UniProt Q06418); conditions: at 0.1 µM
# [40] = biological target: Tyrosine-protein kinase receptor TYRO3 (Homo sapiens) (UniProt Q06418); conditions: at 1 µM
# [41] = biological target: Tyrosine-protein kinase Yes (Homo sapiens) (UniProt P07947); conditions: at 0.1 µM
# Tyrosine-protein kinase Yes (Homo sapiens), sequence (P07947 2-543 limits assumed): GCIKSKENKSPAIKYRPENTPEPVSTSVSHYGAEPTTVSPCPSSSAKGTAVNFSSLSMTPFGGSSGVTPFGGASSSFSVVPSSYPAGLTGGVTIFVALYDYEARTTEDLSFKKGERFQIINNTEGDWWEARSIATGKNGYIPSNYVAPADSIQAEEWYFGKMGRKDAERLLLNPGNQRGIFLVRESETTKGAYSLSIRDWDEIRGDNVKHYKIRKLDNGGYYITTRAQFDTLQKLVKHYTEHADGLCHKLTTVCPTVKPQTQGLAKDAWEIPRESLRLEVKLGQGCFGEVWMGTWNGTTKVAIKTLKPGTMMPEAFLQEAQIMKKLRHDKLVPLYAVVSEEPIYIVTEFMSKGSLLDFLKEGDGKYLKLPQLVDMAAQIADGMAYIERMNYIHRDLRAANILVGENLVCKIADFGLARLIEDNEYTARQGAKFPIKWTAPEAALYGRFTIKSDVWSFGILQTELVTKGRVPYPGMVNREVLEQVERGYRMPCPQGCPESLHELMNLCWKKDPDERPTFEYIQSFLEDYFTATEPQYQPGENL
# [42] = biological target: Tyrosine-protein kinase Yes (Homo sapiens) (UniProt P07947); conditions: at 1 µM
# [43] = biological target: Tyrosine-protein kinase ZAP-70 (Homo sapiens) (UniProt P43403); conditions: at 0.1 µM
# Tyrosine-protein kinase ZAP-70 (Homo sapiens), sequence (P43403 whole entry): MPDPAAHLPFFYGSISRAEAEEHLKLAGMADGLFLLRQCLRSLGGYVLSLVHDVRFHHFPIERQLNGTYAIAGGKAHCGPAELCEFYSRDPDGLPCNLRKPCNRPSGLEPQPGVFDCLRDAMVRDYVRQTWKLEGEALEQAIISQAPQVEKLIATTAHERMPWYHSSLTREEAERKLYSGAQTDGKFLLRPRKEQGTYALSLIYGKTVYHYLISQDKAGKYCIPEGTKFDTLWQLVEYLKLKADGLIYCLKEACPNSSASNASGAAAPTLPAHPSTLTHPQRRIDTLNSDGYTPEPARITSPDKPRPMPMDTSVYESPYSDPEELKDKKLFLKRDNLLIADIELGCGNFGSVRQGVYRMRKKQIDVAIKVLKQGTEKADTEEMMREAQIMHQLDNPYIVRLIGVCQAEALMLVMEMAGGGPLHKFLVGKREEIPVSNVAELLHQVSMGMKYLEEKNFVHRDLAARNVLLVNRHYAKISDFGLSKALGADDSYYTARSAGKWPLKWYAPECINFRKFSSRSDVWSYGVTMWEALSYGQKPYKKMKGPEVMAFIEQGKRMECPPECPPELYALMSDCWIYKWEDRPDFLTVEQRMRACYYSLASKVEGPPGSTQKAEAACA
# [44] = biological target: Tyrosine-protein kinase ZAP-70 (Homo sapiens) (UniProt P43403); conditions: at 1 µM
# [45] = biological target: Serine/threonine-protein kinase B-raf (Homo sapiens) (UniProt P15056); conditions: at 0.1 µM
# [46] = biological target: Serine/threonine-protein kinase B-raf (Homo sapiens) (UniProt P15056); conditions: at 1 µM
# [47] = system: Serine/threonine-protein kinase B-raf (Homo sapiens), P15056 [V600E]; conditions: at 0.1 µM
# [48] = system: Serine/threonine-protein kinase B-raf (Homo sapiens), P15056 [V600E]; conditions: at 1 µM
# [49] = biological target: RAF proto-oncogene serine/threonine-protein kinase (Homo sapiens) (UniProt P04049); conditions: at 0.1 µM
# [50] = biological target: RAF proto-oncogene serine/threonine-protein kinase (Homo sapiens) (UniProt P04049); conditions: at 1 µM
# [51] = biological target: Interleukin-1 receptor-associated kinase 4 (Homo sapiens) (UniProt Q9NWZ3); conditions: at 0.1 µM
# Interleukin-1 receptor-associated kinase 4 (Homo sapiens), sequence (Q9NWZ3 whole entry): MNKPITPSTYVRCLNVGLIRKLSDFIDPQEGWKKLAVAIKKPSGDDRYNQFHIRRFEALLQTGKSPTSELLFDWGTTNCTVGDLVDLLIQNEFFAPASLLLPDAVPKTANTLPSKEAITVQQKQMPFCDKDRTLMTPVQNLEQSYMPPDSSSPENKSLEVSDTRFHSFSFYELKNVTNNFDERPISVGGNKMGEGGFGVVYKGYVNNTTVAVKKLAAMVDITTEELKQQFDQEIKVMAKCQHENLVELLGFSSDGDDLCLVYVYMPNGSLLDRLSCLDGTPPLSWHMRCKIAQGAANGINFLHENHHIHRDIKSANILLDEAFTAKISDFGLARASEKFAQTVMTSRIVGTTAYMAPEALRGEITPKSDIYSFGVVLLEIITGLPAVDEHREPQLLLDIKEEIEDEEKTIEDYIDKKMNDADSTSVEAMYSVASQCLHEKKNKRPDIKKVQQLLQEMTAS
# [52] = biological target: Interleukin-1 receptor-associated kinase 4 (Homo sapiens) (UniProt Q9NWZ3); conditions: at 1 µM
# [53] = biological target: Leucine-rich repeat serine/threonine-protein kinase 2 (Homo sapiens) (UniProt Q5S007); conditions: at 0.1 µM
# Leucine-rich repeat serine/threonine-protein kinase 2 (Homo sapiens), sequence (Q5S007 whole entry): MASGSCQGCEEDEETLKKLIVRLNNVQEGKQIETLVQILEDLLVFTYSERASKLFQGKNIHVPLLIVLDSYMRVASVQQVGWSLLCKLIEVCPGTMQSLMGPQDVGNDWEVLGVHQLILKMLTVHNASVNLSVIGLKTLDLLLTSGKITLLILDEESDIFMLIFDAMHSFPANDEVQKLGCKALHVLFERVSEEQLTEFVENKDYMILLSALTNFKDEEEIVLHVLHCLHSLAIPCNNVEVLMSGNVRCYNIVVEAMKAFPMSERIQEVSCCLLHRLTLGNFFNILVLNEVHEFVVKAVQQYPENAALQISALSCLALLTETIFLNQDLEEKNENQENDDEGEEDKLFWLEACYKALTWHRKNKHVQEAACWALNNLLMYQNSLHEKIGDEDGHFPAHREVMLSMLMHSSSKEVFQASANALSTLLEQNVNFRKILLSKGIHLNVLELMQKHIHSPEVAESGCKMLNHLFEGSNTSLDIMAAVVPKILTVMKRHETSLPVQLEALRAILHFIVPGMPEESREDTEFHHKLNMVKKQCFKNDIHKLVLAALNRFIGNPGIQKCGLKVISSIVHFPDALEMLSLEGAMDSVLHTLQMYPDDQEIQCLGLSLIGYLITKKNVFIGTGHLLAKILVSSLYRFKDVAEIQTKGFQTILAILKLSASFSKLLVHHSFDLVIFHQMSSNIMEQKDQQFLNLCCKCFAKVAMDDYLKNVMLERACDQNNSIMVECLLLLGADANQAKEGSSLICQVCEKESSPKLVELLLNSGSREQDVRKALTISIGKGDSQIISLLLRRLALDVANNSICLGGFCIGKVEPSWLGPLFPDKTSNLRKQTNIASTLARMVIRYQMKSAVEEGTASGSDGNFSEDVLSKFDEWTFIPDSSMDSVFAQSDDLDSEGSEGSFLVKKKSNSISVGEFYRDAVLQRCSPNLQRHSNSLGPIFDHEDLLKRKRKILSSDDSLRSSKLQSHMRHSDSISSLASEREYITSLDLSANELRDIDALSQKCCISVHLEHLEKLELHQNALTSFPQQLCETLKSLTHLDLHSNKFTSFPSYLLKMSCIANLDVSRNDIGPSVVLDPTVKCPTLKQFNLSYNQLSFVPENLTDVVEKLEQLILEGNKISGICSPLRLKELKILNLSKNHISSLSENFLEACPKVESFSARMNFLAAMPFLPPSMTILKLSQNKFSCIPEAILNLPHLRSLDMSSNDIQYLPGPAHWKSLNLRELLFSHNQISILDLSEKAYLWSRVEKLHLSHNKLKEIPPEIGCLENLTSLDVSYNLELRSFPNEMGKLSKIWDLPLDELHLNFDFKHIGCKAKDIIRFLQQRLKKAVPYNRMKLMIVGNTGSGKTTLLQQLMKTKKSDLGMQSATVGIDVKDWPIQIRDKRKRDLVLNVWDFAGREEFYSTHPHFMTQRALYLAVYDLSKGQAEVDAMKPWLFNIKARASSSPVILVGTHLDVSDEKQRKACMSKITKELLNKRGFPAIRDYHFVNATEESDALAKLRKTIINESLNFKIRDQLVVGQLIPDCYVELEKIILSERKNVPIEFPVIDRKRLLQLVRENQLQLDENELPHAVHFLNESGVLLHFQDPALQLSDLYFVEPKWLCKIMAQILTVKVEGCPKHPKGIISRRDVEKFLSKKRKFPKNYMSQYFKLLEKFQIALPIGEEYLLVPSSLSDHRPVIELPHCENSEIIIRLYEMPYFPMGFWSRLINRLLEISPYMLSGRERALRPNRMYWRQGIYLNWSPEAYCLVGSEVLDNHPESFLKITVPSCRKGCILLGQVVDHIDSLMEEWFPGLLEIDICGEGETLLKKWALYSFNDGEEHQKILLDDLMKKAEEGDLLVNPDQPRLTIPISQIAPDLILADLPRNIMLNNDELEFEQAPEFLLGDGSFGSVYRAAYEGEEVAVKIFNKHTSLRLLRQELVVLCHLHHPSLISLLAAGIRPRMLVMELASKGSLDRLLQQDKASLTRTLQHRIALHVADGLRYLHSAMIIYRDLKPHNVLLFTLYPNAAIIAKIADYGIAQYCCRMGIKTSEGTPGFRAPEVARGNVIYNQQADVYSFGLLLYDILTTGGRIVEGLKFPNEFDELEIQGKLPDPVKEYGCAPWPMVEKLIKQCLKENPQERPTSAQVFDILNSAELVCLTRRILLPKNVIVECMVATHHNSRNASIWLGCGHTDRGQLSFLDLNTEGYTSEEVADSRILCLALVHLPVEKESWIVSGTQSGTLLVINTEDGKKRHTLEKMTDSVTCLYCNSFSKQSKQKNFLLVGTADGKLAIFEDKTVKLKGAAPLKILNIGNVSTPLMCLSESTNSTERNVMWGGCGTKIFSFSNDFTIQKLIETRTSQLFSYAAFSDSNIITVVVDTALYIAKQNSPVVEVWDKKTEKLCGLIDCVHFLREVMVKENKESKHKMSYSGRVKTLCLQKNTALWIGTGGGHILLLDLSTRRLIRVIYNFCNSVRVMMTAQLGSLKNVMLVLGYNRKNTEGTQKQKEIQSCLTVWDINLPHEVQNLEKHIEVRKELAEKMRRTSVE
# [54] = biological target: Leucine-rich repeat serine/threonine-protein kinase 2 (Homo sapiens) (UniProt Q5S007); conditions: at 1 µM
# [55] = system: Leucine-rich repeat serine/threonine-protein kinase 2 (Homo sapiens), Q5S007 [G2019S]; conditions: at 0.1 µM
# Leucine-rich repeat serine/threonine-protein kinase 2 (Homo sapiens), Q5S007 [G2019S], sequence (Q5S007 whole entry G2019S): as the sequence (Q5S007 whole entry) above, with G2019S counted along it
# [56] = system: Leucine-rich repeat serine/threonine-protein kinase 2 (Homo sapiens), Q5S007 [G2019S]; conditions: at 1 µM
structure (smiles),measurement,setting,value
CNC(=O)Oc1cc(C)c(/C=C/c2cncc(C(=O)NC)c2)c(C)c1,inhibition,[1],-1.98%
same,inhibition,[2],-0.11%
same,inhibition,[3],12%
same,inhibition,[4],49.6%
same,inhibition,[5],7.72%
same,inhibition,[6],17.6%
same,inhibition,[7],17.7%
same,inhibition,[8],61.4%
same,inhibition,[9],12.4%
same,inhibition,[10],52.8%
same,inhibition,[11],5.12%
same,inhibition,[12],6.12%
same,inhibition,[13],9.51%
same,inhibition,[14],49.7%
same,inhibition,[15],0.63%
same,inhibition,[16],-1.51%
same,inhibition,[17],7.57%
same,inhibition,[18],13.2%
same,inhibition,[19],0.78%
same,inhibition,[20],3.53%
same,inhibition,[21],5.18%
same,inhibition,[22],7.85%
same,inhibition,[23],3.22%
same,inhibition,[24],0.63%
same,inhibition,[25],0.21%
same,inhibition,[26],10.2%
same,inhibition,[27],2.97%
same,inhibition,[28],2.24%
same,inhibition,[29],-0.84%
same,inhibition,[30],0.6%
same,inhibition,[31],3.83%
same,inhibition,[32],24.6%
same,inhibition,[33],0.98%
same,inhibition,[34],4.03%
same,inhibition,[35],1.57%
same,inhibition,[36],1.37%
same,inhibition,[37],0.68%
same,inhibition,[38],-0.46%
same,inhibition,[39],1.9%
same,inhibition,[40],5.43%
same,inhibition,[41],4.32%
same,inhibition,[42],23.4%
same,inhibition,[43],2%
same,inhibition,[44],-0.7%
same,inhibition,[45],4.75%
same,inhibition,[46],9.98%
same,inhibition,[47],4.23%
same,inhibition,[48],8.52%
same,inhibition,[49],-2.42%
same,inhibition,[50],1.27%
same,inhibition,[51],-1.38%
same,inhibition,[52],1.67%
same,inhibition,[53],7.04%
same,inhibition,[54],10.5%
same,inhibition,[55],5.2%
same,inhibition,[56],18.7%
